Sampled rows, rich in hits. Any-hit rate of the full collection: about 9.4%.
NPC1 promoter act: NPC1 promoter activation; Huh7 NPC1 promoter luciferase reporter, 24 h; AID 485313; Potency, µM (highest dose often 9.22 µM), usual class: activators; 320,000 compounds, 2.4% hits; note: nearly all actives have a fitted effect of over 60% in size
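Compounds in DMSO were transferred onto Huh7 NPC1-luciferase reporter cells pre-incubated 2 h; after 24 h at 37 °C, Amplite reagent was dispensed and luminescence recorded 10 min later.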
Rab9 promoter act: Rab9 promoter activation; Huh7 Rab9 promoter-luciferase reporter, luminescence, 24 h; Potency, µM (doses to about 9.22 µM), hits mostly activators; 320,000 compounds, 2.8% hits; AID 485297; note: nearly all actives have a fitted effect of over 60% in size
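Promoter activation is measured as luciferase luminescence in Huh7 cells stably transfected with a Rab9 promoter–luciferase construct, following 24 h compound exposure at 37 °C and 10 min reagent incubation at ambient temperature.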
ELG1 DNA repair: ELG1-dependent DNA repair inhibition | HEK293T ELG1-luciferase reporter, luminescence, 16 h; DNA damage induced by 5-fluorouridine | Potency, µM (doses to about 46.1 µM), hits mostly inhibitors | 330,000 compounds, 2.3% hits; note: nearly all actives have a fitted effect of over 55% in size
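In this reporter screen, reduction of luminescence relative to DMSO vehicle indicated activity. Compounds and 5-fluorouridine were added together to 2,000 cells per well, incubated for 16 hr at 37 °C, then developed with ONE-Glo.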
SMN2 splice enh: enhancers of SMN2 splice variant expression; HEK293 SMN2-luciferase splicing reporter, luminescence, 30-36 h; Potency, µM (highest dose often 46.1 µM), hits mostly activators; 210,000 compounds, 2.8% hits; note: nearly all actives have a fitted effect of over 55% in size
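HEK293 cells carry an SMN2 […]–luciferase reporter in which exon 7 inclusion puts luciferase in frame. Cells were plated 10-12 h before compound addition, then incubated 30-36 h at 37C. ONE-Glo luminescence was read; sodium butyrate at 4.5 mM final served as control.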
ELG1 genotoxic: genotoxicity induction in ELG1-luciferase HEK293T cells. HEK293T ELG1-luciferase reporter, luminescence, 16 h. Potency, µM (titrated, usually from 46 µM), actives largely listed as activators. 330,000 compounds, 1.3% hits; note: nearly all actives have a fitted effect of over 60% in size
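Cells (2,000/well) expressing the ELG1-luciferase fusion are dosed by pin tool and kept 16 hr at 37 °C, 5% CO2. Signal comes from ONE-Glo luciferase reagent after 30 min at room temperature.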
FLuc modulator: firefly luciferase modulation, counter-screen for miR-21 project; P08659; purified FLuc, Km substrates, luminescence inhibition; Potency, µM (series often up to 57.5 µM), usual class: inhibitors; 360,000 compounds, 6.9% hits; note: nearly all actives have a fitted effect of over 55% in size
Target sequence (P08659 whole entry, looked up): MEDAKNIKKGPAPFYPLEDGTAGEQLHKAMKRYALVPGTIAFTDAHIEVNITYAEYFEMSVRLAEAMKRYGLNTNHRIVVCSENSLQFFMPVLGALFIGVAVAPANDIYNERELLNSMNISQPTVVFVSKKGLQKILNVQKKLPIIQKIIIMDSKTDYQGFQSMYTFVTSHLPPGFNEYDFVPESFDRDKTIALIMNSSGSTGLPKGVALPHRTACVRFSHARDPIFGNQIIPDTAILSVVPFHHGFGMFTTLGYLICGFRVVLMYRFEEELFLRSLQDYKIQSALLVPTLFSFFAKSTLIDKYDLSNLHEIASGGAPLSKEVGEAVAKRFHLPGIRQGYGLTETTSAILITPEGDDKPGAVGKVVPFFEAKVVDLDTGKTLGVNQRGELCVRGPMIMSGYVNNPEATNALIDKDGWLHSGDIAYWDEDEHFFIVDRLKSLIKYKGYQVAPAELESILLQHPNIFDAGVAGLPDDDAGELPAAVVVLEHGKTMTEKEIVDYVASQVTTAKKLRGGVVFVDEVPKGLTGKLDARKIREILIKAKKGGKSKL
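Purified P. pyralis luciferase, 10 nM final, with Km-level 10 uM D-luciferin and 10 uM ATP in 50 mM Tris acetate pH 7.5, 10 mM Mg acetate, 0.01% Tween-20, 0.05% BSA; 6-point qHTS titration about 60 µM downward; luminescence read.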
A number is an active result; – = inactive; ? = inconclusive; · = not tested or not shown; [ ] = remark or other dose. Calls come from the whole dose curve; as a rule, active = well fitted curve in the direction sought with a large enough effect; inconclusive = small, poorly fitted or top-dose-only effect, or another doubt; inactive = no such curve, though single readings can be large; an effect the other way counts as inactive or inconclusive.

SMILES	NPC1 promoter act	Rab9 promoter act	ELG1 DNA repair	SMN2 splice enh	ELG1 genotoxic	FLuc modulator
Cc1ccc(Cl)cc1NC(=O)CN1C(=O)C(C)(C)c2cc(S(=O)(=O)N3CCCCC3)ccc21	·	·	·	·	·	–
COc1ccc(/C=N\NC(=O)c2nn(C)cc2Cl)cc1CN1CCOCC1	–	–	–	–	–	–
CCOC(=O)c1c(NC(=O)COc2cccc3c2CCN(C)C3=O)sc2c1CCC2	–	–	18µM	–	–	–
COc1ccc(/C=C2\CCC/C(=C\c3ccc(OC)c(OC)c3OC)C2=O)c(OC)c1OC	–	–	23µM	·	–	–
COc1ccc(C2(C)NC(=O)N(CC(=O)NC3CC3)C2=O)cc1 (stereo not drawn)	·	·	–	·	–	·
COc1ccc(Nc2ncnc3scc(-c4ccc(F)cc4)c23)cc1	·	·	·	·	·	–
Cn1cnnc1SCC(=O)c1cc2ccccc2o1	–	–	–	–	–	–
Cc1cc(C(=O)Nc2nc3ccc(Cl)cc3s2)nn1C	1.4µM	0.63µM	?	·	?	2.1µM
COc1ccc(NC(=O)CCCc2ccc(OC)c(C)c2)cc1	–	–	–	·	–	–
COc1ccc(NC(=O)C(=O)NCCC2CCCCN2S(=O)(=O)c2cccs2)cc1 (stereo not drawn)	–	–	–	·	–	–
Cc1ccc(CO/N=C/c2c(O)cc(C)oc2=O)cc1	–	–	–	–	–	?
O=C(NN1C(=O)/C(=C/C=C/c2ccco2)SC1=S)c1ccccc1O	–	–	–	·	–	19µM
N#C/C(=C(/O)c1ccc(Cl)c([N+](=O)[O-])c1)c1nc2ccccc2[nH]1	–	–	8.2µM	·	–	–
Cc1ccc(NC(=O)CSc2nncn3c2cc2sccc23)cc1F	·	·	·	·	·	–
c1coc(-c2nnc(NC3=NCCC3)o2)c1	?	3.55µM	?	12.6µM	16.4µM	19µM
Cc1ccc(Nc2c([N+](=O)[O-])c(=O)oc3ccccc23)cc1	–	–	?	·	–	–
Cc1ccc2nc(NC(=O)c3ccccc3F)sc2c1	0.316µM	?	?	·	0.651µM	0.477µM
CSc1ccc(CCNC(=O)Cn2ncn3c(cc4ccccc43)c2=O)cc1	·	·	·	–	·	–
O=C(OCC(=O)c1c[nH]c2ccccc12)c1ccco1	–	–	?	–	16.4µM	9.53µM
COc1cc(/C=C2\SC(=S)N(CC(=O)O)C2=O)ccc1OC(=O)c1ccco1	?	–	–	·	–	7.6µM
Cc1nc(N2CCN(c3ccccn3)CC2)c2c(C)c(C(=O)Nc3ccc(F)cc3F)sc2n1	–	–	12µM	–	–	–
O=C1C(Cl)=C(NCc2cccnc2)C(=O)c2ccccc21	–	–	21µM	·	–	–
O=C(O)c1ccc2c(c1)C(=O)N([C@H](Cc1ccc(O)cc1)C(=O)O)C2=O	–	–	·	·	·	–
COc1ccc(NC(=O)Cn2c(=O)cc(C)c3c(C)nn(C)c32)cc1	·	·	·	·	·	–
CN1C(=O)c2ccc(C(=O)Nc3ccc4c(c3)OCO4)cc2C1=O	–	–	?	·	?	2.39µM
SMILES	NPC1 promoter act	Rab9 promoter act	ELG1 DNA repair	SMN2 splice enh	ELG1 genotoxic	FLuc modulator
Cc1ccc(NC(=O)C2CC2c2ccccc2)c([N+](=O)[O-])c1 (stereo not drawn)	?	–	?	·	?	19µM
Cc1ccccc1CN(c1ccc(C(=O)Nc2ccccc2C(=O)NCc2ccco2)cc1)S(C)(=O)=O	–	–	7.3µM	?	–	–
Cc1ccc(Oc2ccc3c(c2)C(=O)N(c2ccc(S(=O)(=O)Nc4nccs4)cc2)C3=O)cc1	–	–	–	–	–	19µM
Cc1ccc(-c2cc(C(=O)n3cnc4ccccc43)c3ccccc3n2)cc1C	?	?	?	–	–	3µM
Cc1cc(Nc2cccc(Br)c2)n2c(nc3ccccc32)c1C#N	·	·	·	–	·	–
Cc1n[nH]c(C)c1Cc1c(F)cccc1Cl	–	–	–	·	–	–
CCC1=[N+](CC(=O)c2ccc(C)cc2)CCn2c(C)ccc21	2.2µM	0.89µM	?	?	–	–
CCOC(=O)N1CCN(C(=O)c2cc(COc3cccc(C(F)(F)F)c3)on2)CC1	3.2µM	2.8µM	?	·	?	15µM
Cc1cc(C)n2nc(C(=O)Nc3ccc4c(c3)OCO4)cc2n1	1.26µM	3.16µM	?	7.94µM	2.06µM	4.78µM
CCc1ccc(C2=NN(S(C)(=O)=O)C(c3cccs3)C2)cc1 (stereo not drawn)	1µM	1.6µM	?	10µM	3.3µM	2.4µM
Cn1c(/N=C/c2ccccc2[N+](=O)[O-])nc2ccccc21	–	–	–	·	–	1.7µM
CC(C)SCCCCOc1ccc2ccccc2c1	?	?	?	–	–	16.9µM
CCOC(=O)c1cc(NC(=O)Cc2ccc(S(=O)(=O)N3CCOCC3)s2)cc(C(=O)OCC)c1	–	–	6.5µM	·	–	–
Cc1ccc(Nc2nnc(SC/C(O)=C(\C#N)c3nc4ccccc4[nH]3)s2)c(C)c1	–	–	–	–	–	?
O=C(Oc1ccc(Cl)cc1)c1cc(-c2ccc3c(c2)OCCO3)on1	·	·	·	·	·	6µM
Cn1c(SCc2ccc(C#N)cc2Cl)nc2ccccc21	2.2µM	3.5µM	?	14µM	21µM	6µM
COc1cc(OC)cc(C(=O)NC(=S)Nc2nc(-c3cc4ccccc4o3)cs2)c1	–	–	–	·	–	–
Cc1ccc(C(=O)O)cc1-c1ccc(/C=C2\SC(=O)N(CC(=O)Nc3ccccc3)C2=O)o1	–	–	–	–	–	?
COC(=O)c1cccc(S(=O)(=O)N(Cc2ccco2)Cc2cc3ccc(OC)cc3[nH]c2=O)c1	–	–	?	·	–	–
NC(=S)NNC(=O)c1cccc(Br)c1	–	–	–	–	–	–
COc1ccc(NC(=O)CC2C(=O)N(c3ccc(C)cc3)C(=O)N2Cc2cccnc2)cc1 (stereo not drawn)	·	·	·	·	·	–
Cc1cccc(/C=N/NC(=O)NC23CC4CC(CC(C4)C2)C3)n1	–	–	?	·	–	?
O=[N+]([O-])c1ccc2c(N=Nc3ccc4ccccc4c3O)c(O)cc(S(=O)(=O)O)c2c1	·	·	·	–[9.22 µM]	·	·
Cc1cc(NC(=O)C2CCCO2)ccc1Br (stereo not drawn)	–	–	–	–	–	–
CC(C)(C)c1ccc(OCCOCCn2c(-c3ccc(Cl)cc3)nc3ccccc3c2=O)cc1	·	·	·	–	·	–
SMILES	NPC1 promoter act	Rab9 promoter act	ELG1 DNA repair	SMN2 splice enh	ELG1 genotoxic	FLuc modulator
CC(=O)Nc1nc(C)c(-c2csc(Nc3ccccn3)n2)s1	3.55µM	1.58µM	?	12.6µM	–	10.7µM
COc1cccc(-c2nc3ccc(O)cc3c(=O)o2)c1	–	–	–	–	–	4.8µM
Cc1nnc(SCC2=C(C(=O)O)N3C(=O)C(NC(=O)Cn4cnnn4)[C@@H]3SC2)s1 (stereo partly drawn)	·	·	·	–	·	·
O=C(Nc1nnc(SCc2ccccc2)s1)c1cc2c(s1)CCCC2	–	–	?	–	?	?
CCC(C)Nc1nc(-c2c[nH]c3ccccc23)cs1 (stereo not drawn)	–	–	?	·	–	13.5µM
Cc1cc2cc(NC(=O)c3ccco3)ccc2[nH]1	?	?	?	–	–	15µM
